Experiments:
Details in all cases: concentration: 1 μM, replicates: in singlicate; n = 1
[1] = system: T1, JNK3
T1 construct: gene MAPK10

[2] = system: KIT-autoinhibited
[3] = system: KIT
[4] = system: LATS1
[5] = system: LATS2
[6] = system: LCK
[7] = system: LIMK1
[8] = system: LIMK2
[9] = system: T2, LKB1
T2 construct: gene STK11

[10] = system: T3, LOK
T3 construct: gene STK10
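Further: KINOMEscan kinase panel screen.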

| Structure (SMILES) | %Inh [1] [%] | %Inh [2] [%] | %Inh [3] [%] | %Inh [4] [%] | %Inh [5] [%] | %Inh [6] [%] | %Inh [7] [%] | %Inh [8] [%] | %Inh [9] [%] | %Inh [10] [%] |
| --- | --- | --- | --- | --- | --- | --- | --- | --- | --- | --- |
| COc1ccc(Nc2nccc(N3CCC(NC(=O)C(C)c4ccc(Cl)cc4)C3)n2)cc1 (centres unmarked) [GSK1379735] | 0 | 5 | 31 | 4 | 0 | 33 | 19 | 0 | 0 | 0 |
| O=C(Nc1n[nH]c2nc(-c3cccs3)c(Br)cc12)C1CCCC1 [SB-743341] | 46 | 13 | 36 | 20 | 0 | 38 | 2 | 15 | 0 | 26 |
| COc1ccc(CSc2nnc(-c3ccc4nccn4c3)o2)cc1C(F)(F)F | 0 | 10 | 0 | 24 | 23 | 4 | 0 | 0 | 6 | 3 |
| Cc1cnc(N)c(/C=C/c2cncc(C(=O)NCCc3ccc(Cl)cc3Cl)c2)c1.Cl [GSK190937] | 4 | 0 | 99.6 | 0 | 36 | 7 | 0 | 2 | 28 | 0 |
| COc1nccc(-c2c(-c3ccc(F)cc3)ncn2CCCN2CCOCC2)n1 [SB-282852] | 51 | 20 | 0 | 0 | 27 | 25 | 0 | 0 | 0 | 45 |

Source: publication PMC5540273 (PLoS ONE, 2017)
